Data published in PubChem BioAssay AID1159580 (chemical genetic matrix, 2015).
Where “and” joins values, the source holds several entries; their conditions need not be identical. Equal entries are not always repeated. The whole screen tested about 5,500 compounds, of which about 2,000 (36%) were called active. Roughly 18% stayed inconclusive and do not appear here. Cut-off read from the data, not from the text of the source: active = normalized growth mostly below about 0.91 (no sharp cut-off); inconclusive = no clear call, values can overlap the other calls; inactive = mostly above about 0.92. This is one part of the list.

Assay: chemical genetic growth profiling, strain panel (AID 1159580);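 note: tested at 20 µM; growth read once vehicle control cultures reached saturation at 30 °C; 1 = growth at the plate median or of vehicle wells; lower values mean less growth of the strain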
Conditions: S. cerevisiae deletion strains, growth OD

Measured: normalized growth

CC(C)=CCc1c2c(c3occ(-c4ccc(O)cc4)c(=O)c3c1O)C=CC(C)(C)O2
active: locus YAL013W, strain DEP1, stronger effect = lower value 0.718 | locus YAL030W, strain snc1, stronger effect = lower value 0.876 | locus YBL061C, strain skt5, stronger effect = lower value 0.739 | locus YBR009C, strain hhf1, stronger effect = lower value 0.882 | locus YBR023C, strain chs3, stronger effect = lower value 0.747 | locus YBR231C, strain swc5, stronger effect = lower value 0.751 | locus YBR279W, strain paf1, stronger effect = lower value 0.796 | locus YCL011C, strain gbp2, stronger effect = lower value 0.881 | locus YCL016C, strain dcc1, stronger effect = lower value 0.869 | locus YDL035C, strain GPR1, stronger effect = lower value 0.72 | locus YDL074C, strain BRE1, stronger effect = lower value 0.727 | locus YDL134C, strain PPH21, stronger effect = lower value 0.736 | locus YDL192W, strain arf1, stronger effect = lower value 0.859 | locus YDR069C, strain doa4, stronger effect = lower value 0.711 | locus YDR162C, strain NBP2, stronger effect = lower value 0.664 | locus YDR297W, strain sur2, stronger effect = lower value 0.828 | locus YDR318W, strain mcm21, stronger effect = lower value 0.911 | locus YDR388W, stronger effect = lower value 0.917 | locus YEL061C, strain CIN8, stronger effect = lower value 0.869 | locus YER015W, strain faa2, stronger effect = lower value 0.653 | locus YER167W, strain BCK2, stronger effect = lower value 0.896 | locus YFR010W, strain ubp6, stronger effect = lower value 0.895 | locus YGL086W, strain mad1, stronger effect = lower value 0.861 | locus YGL173C, strain kem1, stronger effect = lower value 0.666 | locus YGL248W, strain PDE1, stronger effect = lower value 0.705 | locus YGL253W, strain hxk2, stronger effect = lower value 0.87 | locus YHR013C, strain ard1, stronger effect = lower value 0.755 | locus YHR027C, strain rpn1, stronger effect = lower value 0.614 | locus YHR129C, strain ARP1, stronger effect = lower value 0.769 | locus YHR142W, strain chs7, stronger effect = lower value 0.838 | locus YHR200W, strain rpn10, stronger effect = lower value 0.893 | locus YIL066C, strain RNR3, stronger effect = lower value 0.663 | locus YIL073C, strain SPO22, stronger effect = lower value 0.537 | locus YJL095W, strain BCK1 (second series), stronger effect = lower value 0.834 | locus YJL164C, strain tpk1, stronger effect = lower value 0.77 | locus YJL166W, strain qcr8, stronger effect = lower value 0.811 | locus YJL187C, strain SWE1 (second series), stronger effect = lower value 0.77 | locus YJL187C, strain SWE1, stronger effect = lower value 0.803 | locus YJR043C, strain POL32, stronger effect = lower value 0.717 | locus YJR075W, strain HOC1, stronger effect = lower value 0.852 | locus YKL160W, strain elf1, stronger effect = lower value 0.868 | locus YKL190W, strain CNB1, stronger effect = lower value 0.772 | locus YLL026W, stronger effect = lower value 0.915 | locus YLR027C, strain aat2, stronger effect = lower value 0.907 | locus YLR058C, strain SHM2, stronger effect = lower value 0.802 | locus YLR221C, strain rsa3, stronger effect = lower value 0.858 | locus YLR268W, strain sec22, stronger effect = lower value 0.841 | locus YLR320W, strain mms22, stronger effect = lower value 0.863 | locus YLR342W, strain FKS1, stronger effect = lower value 0.775 | locus YLR357W, strain rsc2, stronger effect = lower value 0.814 | locus YLR371W, strain rom2, stronger effect = lower value 0.806 | locus YLR418C, strain cdc73, stronger effect = lower value 0.827 | locus YML016C, strain PPZ1, stronger effect = lower value 0.677 | locus YMR058W, strain fet3, stronger effect = lower value 0.429 | locus YNL128W, strain TEP1, stronger effect = lower value 0.643 | locus YNL153C, strain GIM3, stronger effect = lower value 0.835 | locus YNL209W, strain ssb2, stronger effect = lower value 0.51 | locus YNL233W, strain BNI4, stronger effect = lower value 0.787 | locus YOL006C, strain TOP1, stronger effect = lower value 0.389 | locus YOR061W, strain CKA2, stronger effect = lower value 0.733 | locus YOR069W, strain VPS5, stronger effect = lower value 0.87 | locus YOR070C, strain gyp1, stronger effect = lower value 0.812 | locus YOR083W, strain WHI5, stronger effect = lower value 0.866 | locus YOR106W, strain vam3, stronger effect = lower value 0.634 | locus YOR184W, strain ser1, stronger effect = lower value 0.869 | locus YOR265W, strain rbl2, stronger effect = lower value 0.888 | locus YPL051W, strain arl3, stronger effect = lower value 0.658 | locus YPL106C, strain sse1, stronger effect = lower value 0.793 | locus YPR167C, strain met16, stronger effect = lower value 0.913 | strain wtn01, stronger effect = lower value 0.811
0.886 (active) and 0.97 (inactive): locus YHR030C, strain SLT2, stronger effect = lower value
inactive: locus YAL021C, strain ccr4, stronger effect = lower value 0.962 | locus YAL026C, strain drs2, stronger effect = lower value 0.911 | locus YBR021W, strain FUR4, stronger effect = lower value 0.913 | locus YBR171W, strain sec66, stronger effect = lower value 1.01 | locus YBR229C, strain ROT2, stronger effect = lower value 0.929 | locus YCL029C, strain bik1, stronger effect = lower value 0.926 | locus YCL061C, strain MRC1, stronger effect = lower value 0.947 | locus YCL069W, strain vba3, stronger effect = lower value 0.987 | locus YCR088W, strain abp1, stronger effect = lower value 1.01 | locus YDL005C, strain med2, stronger effect = lower value 0.995 | locus YDL040C, strain nat1, stronger effect = lower value 0.991 | locus YDL101C, strain DUN1, stronger effect = lower value 0.903 | locus YDL185W, strain tfp1, stronger effect = lower value 0.995 | locus YDR001C, strain nth1, stronger effect = lower value 1.01 | locus YDR101C, strain arx1, stronger effect = lower value 0.953 | locus YDR137W, strain rgp1, stronger effect = lower value 1.01 | locus YDR159W, strain sac3, stronger effect = lower value 1.07 | locus YDR195W, strain ref2 1.14 | locus YDR334W, strain swr1, stronger effect = lower value 0.92 | locus YDR335W, strain msn5, stronger effect = lower value 0.981 | locus YDR392W, strain spt3, stronger effect = lower value 0.78 | locus YDR502C, strain sam2, stronger effect = lower value 0.938 | locus YEL003W, strain gim4, stronger effect = lower value 0.94 | locus YEL037C, strain rad23, stronger effect = lower value 0.958 | locus YEL061C, strain CIN8 (second series), stronger effect = lower value 1.01 | locus YER016W, strain bim1, stronger effect = lower value 0.963 | locus YER110C, stronger effect = lower value 0.989 | locus YER111C, strain swi4, stronger effect = lower value 0.969 | locus YER155C, strain BEM2 (second series), stronger effect = lower value 0.956 | locus YER155C, strain BEM2, stronger effect = lower value 0.98 | locus YGL078C, strain dbp3, stronger effect = lower value 1 | locus YGL167C, strain pmr1, stronger effect = lower value 0.976 | locus YGL227W, strain vid30, stronger effect = lower value 1.01 | locus YGL240W, strain doc1, stronger effect = lower value 1.02 | locus YGR135W, strain pre9, stronger effect = lower value 0.955 | locus YGR252W, strain gcn5, stronger effect = lower value 1.03 | locus YHR079C, strain IRE1 (second series), stronger effect = lower value 1 | locus YHR079C, strain IRE1, stronger effect = lower value 0.992 | locus YHR094C, strain hxt1, stronger effect = lower value 1.01 | locus YIL125W, strain kgd1, stronger effect = lower value 0.982 | locus YIR030C, strain dcg1, stronger effect = lower value 0.995 | locus YJL092W, strain hpr5, stronger effect = lower value 0.977 | locus YJL115W, strain asf1, stronger effect = lower value 1.01 | locus YJL129C, strain trk1, stronger effect = lower value 1.02 | locus YJL134W, strain LCB3, stronger effect = lower value 0.944 | locus YJL154C, strain vps35, stronger effect = lower value 1.01 | locus YJL168C, strain set2, stronger effect = lower value 0.996 | locus YJR066W, strain TOR1, stronger effect = lower value 0.906 | locus YKL009W, strain mrt4, stronger effect = lower value 0.961 | locus YKL068W, stronger effect = lower value 1.01 | locus YKL085W, strain MDH1 (second series), stronger effect = lower value 1.02 | locus YKL085W, strain MDH1, stronger effect = lower value 1.02 | locus YKR001C, strain vps1, stronger effect = lower value 0.927 | locus YKR026C, strain gcn3, stronger effect = lower value 1 | locus YKR091W, strain srl3, stronger effect = lower value 0.98 | locus YLL001W, strain dnm1, stronger effect = lower value 0.937 | locus YLL041C, strain sdh2, stronger effect = lower value 0.982 | locus YLR039C, strain RIC1, stronger effect = lower value 0.863 | locus YLR102C, strain apc9, stronger effect = lower value 1.05 | locus YLR113W, strain HOG1, stronger effect = lower value 0.965 | locus YLR258W, strain gsy2, stronger effect = lower value 0.926 | locus YLR262C, strain YPT6 (second series), stronger effect = lower value 0.881 | locus YLR370C, strain arc18, stronger effect = lower value 0.978 | locus YLR384C, strain iki3, stronger effect = lower value 1 | locus YML032C, strain rad52, stronger effect = lower value 0.987 | locus YML120C, strain ndi1, stronger effect = lower value 0.99 | locus YML124C, strain tub3, stronger effect = lower value 0.994 | locus YMR078C, strain ctf18, stronger effect = lower value 1.03 | locus YMR125W, strain sto1, stronger effect = lower value 1.07 | locus YMR129W, stronger effect = lower value 0.968 | locus YMR205C, strain PFK2, stronger effect = lower value 0.902 | locus YMR223W, strain ubp8, stronger effect = lower value 0.936 | locus YMR231W, strain pep5, stronger effect = lower value 0.948 | locus YMR307W, strain GAS1, stronger effect = lower value 0.724 | locus YNL067W, strain RPL9B, stronger effect = lower value 0.93 | locus YNL071W, strain lat1, stronger effect = lower value 0.943 | locus YNL183C, strain NPR1, stronger effect = lower value 0.908 | locus YNL248C, strain rpa49, stronger effect = lower value 0.951 | locus YNL250W, strain rad50, stronger effect = lower value 0.999 | locus YNL271C, strain bni1, stronger effect = lower value 1.01 | locus YNL298W, strain CLA4, stronger effect = lower value 0.991 | locus YNL307C, strain MCK1, stronger effect = lower value 0.957 | locus YNL322C, strain KRE1 (second series), stronger effect = lower value 1.05 | locus YNR049C, strain mso1, stronger effect = lower value 0.999 | locus YNR052C, strain pop2, stronger effect = lower value 1 | locus YOL012C, strain htz1 0.443 | locus YOL147C, strain pex11, stronger effect = lower value 1 | locus YOR001W, strain rrp6, stronger effect = lower value 0.988 | locus YOR080W, strain dia2, stronger effect = lower value 0.934 | locus YOR136W, strain idh2, stronger effect = lower value 0.996 | locus YOR144C, strain elg1, stronger effect = lower value 1 | locus YOR231W, strain MKK1, stronger effect = lower value 0.991 | locus YOR270C, strain vph1, stronger effect = lower value 0.849 | locus YOR290C, strain snf2, stronger effect = lower value 1 | locus YOR316C, strain cot1, stronger effect = lower value 0.988 | locus YPL078C, strain atp4, stronger effect = lower value 0.985 | locus YPL240C, strain hsp82, stronger effect = lower value 0.957 | locus YPL241C, strain CIN2, stronger effect = lower value 0.936 | locus YPL256C, strain CLN2, stronger effect = lower value 1 | locus YPR119W, strain clb2, stronger effect = lower value 1.02 | locus YPR141C, strain kar3, stronger effect = lower value 1.01 | locus YPR163C, strain tif3, stronger effect = lower value 0.979
0.719 (active) and 0.977 (inactive): locus YJL095W, strain BCK1, stronger effect = lower value
